# Test results taken from PubChem BioAssay (Tox21).
# Inconclusive results are not listed. The source made the active and inactive calls. Calls come from the whole dose curve.
# Assay: qHTS assay to identify small molecule agonists of the hypoxia (HIF-1) signaling pathway - cell viability counter screen (AID 1224844); note: nearly all actives have a fitted effect of over 50% in size
# Conditions: HRE-bla ME-180 viability, CellTiter-Glo luminescence, 17 h; series mostly up to 76.8 µM
# Source text: National Center for Advancing Translational Sciences [NCATS]
# NIH Chemical Genomics Center [NCGC]
# U.S. Environmental Protection Agency [EPA]
# National Institutes of Environmental Health Sciences [NIEHS]
# National Toxicology Program [NTP]
# U.S. Food and Drug Administration [FDA]
# Hypoxia-inducible factor-1 (HIF-1) is the major hypoxia-regulated transcription factor that controls cellular responses to low oxygen concentration. HIF-1 is composed of two subunits: hypoxia responsive HIF-1-alpha and constitutively expressed HIF-1-beta, which is also known as aryl hydrocarbon receptor nuclear translocator. During hypoxic conditions, HIF-1-alpha heterodimerizes with HIF-1-beta and translocates into the nucleus where the HIF-1 complex binds to the hypoxia-response element (HRE) and activates expression of target genes such as VEGF (vascular endothelial growth factor). The HIF-1 pathway is essential to normal growth and development, and is involved in the pathophysiology of cancer, inflammation, and ischemia.
# Using a beta-lactamase reporter-gene under control of the hypoxia response element, a cell-based assay [CellSensor(TM) HRE-bla ME-180 from Life Technologies, Carlsbad, CA] was used to measure hypoxia-induced signaling. Tox21 10K library compounds were measured for their ability to induce the reporter gene activity. The cytotoxicity of the Tox21 compound library against HRE-bla ME-180 cell line was tested in parallel by measuring cell viability using CellTiter-Glo assay (Promega, Madison, WI) in the same assay wells.
# Tox21 Assay Protocol Summary:
# HRE-bla ME-180 cells were dispensed at 2,000 cells per well in 6 uL of assay medium containing 0.5% dialyzed FBS into black wall/clear-bottom 1536-well plates using a Multidrop Combi (Thermo Scientific, Waltham, MA) dispenser. After the assay plates were incubated at 37C and 5% CO2 for 5 hrs, 23 nL of compounds dissolved in DMSO, positive controls or DMSO only was transferred to each well of the assay plate using a Pintool station (Kalypsys, San Diego, CA). The assay plates were incubated at 37C and 5% CO2 for 17 hrs. One uL of LiveBLAzerTM B/G FRET substrate (CCF4-AM) (Life Technologies) was added to each well using a Flying Reagent Dispenser (FRD, Aurora Discovery, San Diego, CA). After 2 hr incubation at room temperature, fluorescence intensity (405 nm excitation, 460 nm and 530 nm emissions) was measured using an Envision plate reader (PerkinElmer, Shelton, CT). For cytotoxicity, 4 ul/well of CellTiter-Glo reagent was added into the assay plates using an FRD. After 30 min incubation at room temperature, the luminescence intensity was measured using a ViewLux plate reader (PerkinElmer).
# % is set by controls: 0 for no effect and ±100 for the full control effect.
Compound,outcome,"activity change, negative = cytotoxicity"
F[Si-2](F)(F)(F)(F)F,inactive,
CCC1COC(=O)O1 (stereo not given),inactive,
Nc1cc(S(=O)(=O)O)ccc1S(=O)(=O)O,inactive,
Nc1ccnc(=O)[nH]1,inactive,
Cc1cccc(Nc2ccncc2S(=O)(=O)NC(=O)NC(C)C)c1,inactive,
Cc1ccc2c(c1)c1c3n2CCNC3CCC1 (stereo not given),inactive,
CCC1Nc2cc(Cl)c(S(N)(=O)=O)cc2S(=O)(=O)N1 (stereo not given),inactive,
C=CCCCCCCCCCCC,,2.72% [at 6.97 µM] (inactive)
C[C@H](CCC(=O)NCC(=O)O)[C@H]1CC[C@H]2[C@@H]3[C@H](O)C[C@@H]4C[C@H](O)CC[C@]4(C)[C@H]3C[C@H](O)[C@]12C,inactive,
CN(C)CCOCCN(C)CCO,inactive,
CC(C)SCc1ccco1,inactive,
C[C@@H]1C[C@H]2[C@@H]3C[C@H](F)C4=CC(=O)C=C[C@]4(C)[C@@]3(F)[C@@H](O)C[C@]2(C)[C@@]1(O)C(=O)CO,inactive,
CCN1CN(CC)CN(CC)C1,inactive,
CN(C)CCCNCCC#N,inactive,
O=c1[nH]c(=O)c2[nH]c(=O)[nH]c2[nH]1,,3.89% [at 6.97 µM] (inactive)
CC(C)C(=O)Nc1cccc(C(F)(F)F)c1,inactive,
CCN(CC)C(=O)C1CN2CCc3cc(OC)c(OC)cc3C2CC1OC(C)=O (stereo not given),inactive,
N#CCCOCCOCCC#N,inactive,
Cc1cc(C)cc([N+](=O)[O-])c1,inactive,
C=C(C)C(=O)OCCCCCCOC(=O)C(=C)C,inactive,

Compound,outcome,"activity change, negative = cytotoxicity"
Cc1nc2ccccc2c(=O)o1,inactive,
CC(C)COC(=O)CCCCC(=O)OCC(C)C,inactive,
Nc1cc(Cl)cc(S(=O)(=O)O)c1O,inactive,
CC(=O)OCCCc1ccccc1,inactive,
CC(C)C(=O)c1ccccc1,inactive,
O=C(O)c1ccccc1C(=O)Nc1ccc(S(=O)(=O)Nc2nccs2)cc1,inactive,
CC1=CC[C@H](CC=O)C1(C)C,inactive,
CCCCCCCCCCCCC,inactive,
CC1(N)CCC(C(C)(C)N)CC1 (stereo not given),inactive,
COc1cc2c3cc1Oc1cc(ccc1O)C[C@@H]1c4c(cc(OC)c(O)c4Oc4ccc(cc4)C[C@@H]3N(C)CC2)CC[N+]1(C)C,inactive,
CCCCCCCCCCCCCC(=O)OC,inactive,
C=CCOCC(CO)(COCC=C)COCC=C,inactive,
c1ccc(CNc2ncnc3nc[nH]c23)cc1,inactive,
COCCOCCOCCOC,inactive,
Nc1c(NC/C=C\COc2cc(CN3CCCCC3)ccn2)c(=O)c1=O,,1.18% [at 15.8 µM] (inactive)
COC(OC)C(C)c1ccccc1 (stereo not given),inactive,
C1=CCC(c2ccccc2)CC1 (stereo not given),inactive,
CC(C)COC(=O)CC(C(=O)OCC(C)C)S(=O)(=O)O (stereo not given),inactive,
CCCCC(C)C(=O)O (stereo not given),inactive,
COc1cccc2sc(N)nc12,inactive,
